This is a sample that favours compounds with a hit; in the whole collection about 21% have one here.
Pf growth 48h – Primary qHTS for delayed death inhibitors of the malarial parasite plastid, 48 hour incubation. AID 504832, 2011. Potency, µM (series often up to 28.7 µM), for inactives: top-dose activity change, negative = inhibition, most hits filed as inhibitors. P. falciparum luciferase growth in erythrocytes, 48 h. 310,000 tested, 5.9% active; note: potency is the fitted concentration of half-maximal effect; % is set by controls: 0 for no effect and ±100 for the full control effect
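First compound was added to culture medium, then infected red cells at 0.1% parasitemia and 2% hematocrit (final). After incubation at 37 C under 5% CO2, luciferase detection reagent was dispensed and light output recorded.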
NS1 function inh – qHTS Assay for Inhibitors of Influenza NS1 Protein Function; Potency, µM (doses to about 46.1 µM), inactives show at the top dose activity, positive = more growth; 270,000 tested, 0.4% active; AID 2326, 2010; calls by dose curve; note: potency is the fitted concentration of half-maximal effect; actives are rising curves; nearly all actives have a fitted effect of over 50% in size
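OD600 was taken as the measure of yeast growth restored by compound in an NS1-expressing S. cerevisiae strain. Cells had been washed out of glucose medium and diluted 1:100 into galactose -URA medium, pH 6.0.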
CHX counter – Cycloheximide Counterscreen for Small Molecule Inhibitors of Shiga Toxin. max response, %. 300,000 tested, 12% active. AID 2314, 2010. cell reporter, cycloheximide protein synthesis inhibition counterscreen; in the data active = max response mostly above about 13%, no sharp cut-off; inactive = mostly below about 14%; note: read at 38.3 µM for the half of the compounds with a filed dose; 0% is about no effect
Shiga toxin inh – A qHTS for Small Molecule Inhibitors of Shiga Toxin; Vero cells, Shiga toxin protein synthesis inhibition reporter; inhibition, % at 38.7 µM; 290,000 tested, 9.2% active; in the data active = inhibition mostly above about 28%, no sharp cut-off; inactive = mostly below about 43%; note: 0% is about no effect
Pf growth 96h – Primary qHTS for delayed death inhibitors of the malarial parasite plastid, 96 hour incubation. P. falciparum luciferase reporter growth, 96 h. Potency, µM (series often up to 28.7 µM), for the others: top-dose activity change, negative = inhibition, actives largely listed as inhibitors. 320,000 tested, 6.9% active. AID 504834, 2011; note: potency is the fitted concentration of half-maximal effect; % is set by controls: 0 for no effect and ±100 for the full control effect
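Compounds incubated with erythrocytes infected by luciferase-expressing P. falciparum (2% hematocrit, 0.05% parasitemia final) for 96 hours, 37 C in 5% CO2. Growth inhibition scored as decreased luciferase luminescence.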
Starred values were filed as active, the others as inactive; i = inactive; ? = inconclusive; / = no result shown; [ ] = dose if it differs, or a comment. Unless noted, calls come from the whole dose curve; as a rule, active = well fitted inhibition curve with a large enough effect; inconclusive = small, poorly fitted or top-dose-only effect, or another doubt; inactive = no such curve, though single readings can be large or run the other way.

SMILES	Pf growth 48h	NS1 function inh	CHX counter	Shiga toxin inh	Pf growth 96h
Nc1ccc(-c2nc3ncccc3o2)c(O)c1	-3%[0.00184 µM]	-43%	21*	69*	111%
CCOC(=O)c1c(CSc2ccccc2)n(C)c2cc(Br)c(O)c(CN(C)C)c12	9.3µM*	3%	-4	-4	?
Cc1ccc(-c2nc(C(=O)NC3CCCCCC3)no2)cc1	/	-92%	/	/	/
O=C(CCl)Nc1ccc(N=Nc2ccccc2)cc1	4.7µM*	-67%	128*	106*	?
CCCCCn1c(N)c(C(=O)NCc2cccs2)c2nc3ccccc3nc21	2%	8%	0	12	?
CN1CCN(c2ccc(NC(=O)CSc3nnnn3-c3ccccc3F)cc2)CC1	5%	-15%	6	2	25%
CC(Oc1ccc(Cl)cc1Cl)c1nc(-c2ccc(NC(=O)c3ccncc3)cc2)no1 (centres undefined)	15µM*	-3%	8	-11	9.3µM*
Cc1ccc(S(=O)(=O)N(C)Cc2ccc(-c3nnc4n3CCC4)cc2)cc1	10µM*	-12%	-4	22	11%
COC(=O)[C@H](C)NC(=O)c1cc2c(cn1)[nH]c1ccccc12	5%	1%	15*	24	0%
CC(=O)Nc1ccc(NCC(O)COc2ccccc2)cc1 (centres undefined)	6%	6%	-3	-18	?
O=C1NC(c2ccccc2)=C(c2nc3ccccc3s2)C(c2ccc(F)cc2)N1 (centres undefined)	-52%	-5%	0	-16	13µM*
CC(CCc1ccccc1)NC(=O)COC(=O)c1ccc(NC(N)=O)cc1 (centres undefined)	?	3%	-6	3	-21%
Cc1ccc(-c2cc(N)n(-c3ccccc3)n2)cc1	101%	?	66*	80*	138%
Clc1ccc(OCc2nc3ccccc3[nH]2)cc1	203%	/	32*	56*	?
CC1(C)CC2CC(C)(CN2C(=S)Nc2ccccc2F)C1 (centres undefined)	-9%	-6%	5	-8	3%
Nn1c(SCC(=O)Nc2cc(C(F)(F)F)ccc2Cl)nncc1=O	12µM*	13%	6	-2	?
CC(=O)N1c2c(cc(Br)cc2S(=O)(=O)N2CCN(C(=O)c3ccco3)CC2)CC1C (centres undefined)	10µM*	-2%	-2	5	/
O=C(O)CC12CC3CC(C1)CC(n1ncc(N4CCC5(CC4)OCCO5)c(Cl)c1=O)(C3)C2	2%	4%	-3	-3	0%
CCN1C(=O)[C@H]2[C@@H](c3ccc(-c4ccc(F)cc4)cc3)N[C@@](CC(C)C)(C(=O)OC)[C@H]2C1=O	10µM*	/	/	/	5.2µM*
CCOc1ccc(/C=C/C(=O)Nc2cccc(C(C)=O)c2)cc1	123%	-3%	27*	64*	?
Cc1occc1C(=O)N(C)Cc1nc(-c2ccccc2)no1	7%	-7%	9	32	41%
Cn1c(-c2ccc(F)cc2)cnc1SCC(=O)Nc1ccccc1N1CCOCC1	-39%	-6%	27*	56*	/
NC(Cc1nc2ccccc2[nH]1)c1ccc(Cl)cc1 (centres undefined)	7%	-4%	45*	81*	i
Oc1ccc(Cl)cc1CNCc1ccc(C(F)(F)F)cc1	1.2µM*	/	/	/	5.9µM*
c1ccc(C2C/C(=N\N3CCOCC3)c3ccccc3O2)cc1 (centres undefined)	25%	-2%	-5	-8	7%
SMILES	Pf growth 48h	NS1 function inh	CHX counter	Shiga toxin inh	Pf growth 96h
CCOC(=O)c1c(-c2ccccc2)csc1NC(=S)N(CC)CC	12µM*	-3%	-1	-1	5.2µM*
O=C(CCn1c(=S)[nH]c2cc3c(cc2c1=O)OCO3)NCc1cccc(Cl)c1	-15%	14%	3	-3	?
Cc1[nH]c2ccccc2c1/C=N/Nc1ccc(F)cc1F	?	1%	31*	30*	?
O=C(N[C@@H](Cc1ccccc1)C(=O)O)c1c(F)c(F)c(F)c(F)c1F	-1%	6%	-2	14	25%
O=S(=O)(Nc1ccc2cn[nH]c2c1)c1ccc(Cl)s1	-1%	/	-2	-6	-5%
Cc1cccc([C@@H]2[C@@H]3C(=O)N(Cc4ccccc4)C(=O)[C@@H]3[C@]3(CC(C)C)C(=O)N(c4cccc(Br)c4)C(=O)N23)c1	?	5%	-2	-1	?
Cc1ccc(NC(=O)c2sc3nc(CCl)[nH]c(=O)c3c2C)c(C)c1	?	/	29	59*	?
CC(=O)Nc1ccc(S(=O)(=O)NCC(=O)OCC(=O)NC23CC4CC(CC(C4)C2)C3)cc1	-1%	-5%	1	-13	23%
O=c1sc(Nc2ccccc2)nc2ccsc12	/	-56%	80*	92*	?
O=C(NN=C1C2CC3CC(C2)CC1C3)c1cccs1	/	-2%	48*	73*	60%
CCOC(=O)c1c(C)n(-c2ccc(C)cc2)c2ccc(O)c(CN(C)C)c12	10µM*	0%	-6	-6	32%
COc1ccc(C2CC(c3ccc(Br)cc3)=NN2C(=S)Nc2ccccc2)cc1 (centres undefined)	-20%	/	21*	43*	7%[5.75 µM]
Cc1cccc(S(=O)(=O)Nc2ccc(-c3cn4ccccc4n3)cc2)c1	48%	-16%	13*	18	?
COC(=O)c1ccccc1NC(=O)c1onc(C)c1Cl	31%	0%	0	-6	5.2µM*
Cc1sc2ncnc(Sc3nnc4sc5ccccc5n34)c2c1C	2.9µM*	-4%	-1	-4	?
O=C(NC1CCCCC1)c1cc(Cl)ccc1[N+](=O)[O-]	10%	0%	-3	-9	-3%
Cc1ccc(/C=C/C(=O)NCc2cccs2)cc1	59%	-5%	66*	139*	-16%
O=C(C[n+]1ccccc1)c1ccc(NC(=O)c2ccccc2)cc1	?	2%	-1	-13	?
CS(=O)(=O)N1CCC(C(=O)N2CCN(c3ccccc3F)CC2)CC1	0%	/	6	-3	25%
CCn1cc(C(=O)OCC(=O)NCc2ccccc2Cl)c(=O)c2ccc(C)nc21	-15%	/	4	21	-18%
CCCC(=O)Nc1nnc(CCc2ccccc2)s1	-19%	12%	7	12	?
COc1ccc(OC)c(C(=O)COC(=O)c2[nH]c(C)c(C(C)=O)c2C)c1	?	/	/	/	-1%
COc1cccc(C(=O)N/N=C(/c2ccccc2)c2ccccn2)c1	9.3µM*	-14%	-2	-10	?
Cc1ccc(-c2cc(Cc3ccccc3)c(=O)[nH]n2)cc1	8%	3%	11	34	0%
